# Records with an inconclusive call do not appear. Calls of active or inactive are those of the source. Rule for the calls: active = hit-call score of the fitted dose curve at least 0.9, where 1 is the maximum; inconclusive = response in the unintended direction; inactive = score below 0.9.
# What was measured:
# [1] = target: rat Glutamate, MK-801 Agonist Site (GluNMDA_MK801), Grin1 (gene 24408) (UniProt P35439); test: NVS_LGIC_rGluNMDA_MK801_Agonist: NovaScreen (NVS) Ligand-Gated Ion Channel Assay for rat Glutamate, MK-801 Agonist Site (GluNMDA_MK801) (AID 2283340)
# In short: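 Rat forebrain membrane preparation; MK-801-site radioligand binding read by filtration and scintillation after 1.5 h. Single-point 25 uM duplicate screen, followed by singleton concentration series to 50 uM max; DMSO baseline.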
# [2] = tested on: guinea pig Histamine Receptor (H2), gene 100729734; test: NVS_GPCR_gH2: NovaScreen (NVS) G Protein-Coupled Receptor Assay for guinea pig Histamine Receptor (H2) (AID 2283342)
# In short: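 Guinea pig striatal membrane preparation with specific radioligand; bound counts measured by filtration and scintillation 1 h post-dosing, DMSO as baseline. Chemicals passing a 25 uM duplicate screen were titrated to a 50 uM maximum.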
# [3] = target: bovine Estrogen Receptor (ER), ESR1 (gene 407238) (UniProt P49884); test: NVS_NR_bER: NovaScreen (NVS) Nuclear Receptor Binding Assay for bovine Estrogen Receptor (ER) (AID 2283345);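 note: actives lower the bound radioligand count which means they displace the ER ligand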
# In short: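 Bovine uterine membranes; tritiated or iodinated radioligand; competitive displacement; 18 h; scintillation read; DMSO negative control; 25 uM duplicates, then concentration series for actives.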
# [4] = target: chimpanzee Androgen Receptor (AR), AR (gene 747460) (UniProt O97775); test: NVS_NR_cAR: NovaScreen (NVS) Nuclear Receptor Binding Assay for chimpanzee Androgen Receptor (AR) (AID 2283346);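 note: radioligand displacement from AR measured by scintillation counting in a cell-free assay; a loss of bound radioligand signal versus DMSO counts as binding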
# In short: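 Cell-free competition binding with insect-cell (Sf9/Sf21) extracted chimpanzee AR; scintillation signal from lysate at 72 h. Screened in duplicate at 25 uM, then concentration-response for actives; fitting relative to DMSO.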
# [5] = target: Estrogen receptor (Homo sapiens) (UniProt P03372); test: NVS_NR_hER: NovaScreen (NVS) Nuclear Receptor Binding Assay for human Estrogen Receptor (ER) (AID 2283348)
# In short: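 Cell-free MCF7-derived ER preparation, specific radioligand displaced by test compound, read by scintillation counting 18 h post-dosing. Duplicate single-point 25 uM screen, then concentration-response confirmation; DMSO baseline.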
# [6] = target: Estrogen receptor (Homo sapiens) (UniProt P03372); test: OT_ER_ERaERa_1440: Odyssey Thera (OT) 24-hour HEK293T Protein-Complementation Assay for Estrogen Receptor-alpha/-alpha Homodimer (AID 2283349);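 note: hits raise fluorescence above DMSO for agonists and antagonists alike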
# In short: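 HEK293T, stable ERα LBD (aa 310-547) homodimer PCA; 24 h compound exposure; mean fluorescence intensity (nuclear for agonists, nuclear plus cytoplasmic for antagonists) vs vehicle; positive fitting direction, DMSO baseline.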
# [7] = target: Estrogen receptor (Homo sapiens) (UniProt P03372); test: OT_ER_ERaERa_0480: Odyssey Thera (OT) 8-hour HEK293T Protein-Complementation Assay for Estrogen Receptor-alpha/-alpha Homodimer (AID 2283351);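 note: rise in fluorescence from reassembled reporter fragments on ERα LBD homodimer in nucleus or whole cell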
# In short: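 Measures ERα LBD (aa 310-547) homodimer complementation in stably transfected HEK293T at 8 h post-dose, with fluorescence intensity quantified on a laser scanning cytometer relative to DMSO controls.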
# [8] = target: T1, Estrogen receptor (Homo sapiens) + Estrogen receptor beta (Homo sapiens) (UniProt P03372+Q92731); test: OT_ER_ERaERb_0480: Odyssey Thera (OT) 8-hour HEK293T Protein-Complementation Assay for Estrogen Receptor-alpha/-beta Heterodimer (AID 2283352)
# In short: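 HEK293T cells expressing ER-alpha/ER-beta LBD fusions to complementary reporter fragments were dosed with compound for 8 hours. Heterodimer formation was read as increased nuclear (agonist) or nuclear plus cytoplasmic (antagonist) mean fluorescence intensity versus DMSO vehicle.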
# [9] = target: T1, Estrogen receptor (Homo sapiens) + Estrogen receptor beta (Homo sapiens); test: OT_ER_ERaERb_1440: Odyssey Thera (OT) 24-hour HEK293T Protein-Complementation Assay for Estrogen Receptor-alpha/-beta Homodimer (AID 2283356);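 note: heteromer of ER alpha and ER beta binding domains; hits raise reporter fluorescence and both agonists and antagonists give an increase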
# In short: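 HEK293T cells stably expressing a PCA pair of ERα LBD (aa 310-547) and ERβ LBD (aa 263-489) were dosed for 24 h. Fluorescence intensity increase versus DMSO vehicle was fitted as gain-of-signal.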
# [10] = target: Estrogen receptor beta (Homo sapiens) (UniProt Q92731); test: OT_ER_ERbERb_0480: Odyssey Thera (OT) 8-hour HEK293T Protein-Complementation Assay for Estrogen Receptor-beta/-beta Homodimer (AID 2283357);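 note: active means signal gain over DMSO baseline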
# In short: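 ER-beta LBD homodimer PCA stably expressed in HEK293T; 8 h compound exposure, then formaldehyde fixation and Draq5 staining. Gain in nuclear/cytoplasmic fluorescence intensity versus DMSO vehicle, read on laser scanning cytometer.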
# [11] = target: PGR (gene 5241) (UniProt P06401); test: NVS_NR_hPR: NovaScreen (NVS) Nuclear Receptor Binding Assay for human Progestron Receptor (PR) (AID 2283360);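 note: active means loss of bound radioligand signal versus DMSO baseline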
# In short: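 Competitive displacement of a labelled radioligand from T47D-derived receptor protein is measured in a cell-free format. Initial testing uses 25 uM in duplicate, with positive and negative controls on every plate.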
# [12] = target: Androgen Receptor/SRC-1 Co-activator, AR (gene 367) (UniProt P10275); test: OT_AR_ARSRC1_0960: Odyssey Thera (OT) 16-hour HEK293T Protein-Complementation Assay for Androgen Receptor/SRC-1 Co-activator (AID 2283353);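 note: actives raise the signal above DMSO so potency reflects increased AR and SRC-1 complex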
# In short: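 Sixteen-hour cell assay: Venus halves fused to AR and SRC-1 in HEK293T report binding. Images at 488/635 nm give an N/C ratio in the 488 nm channel over ≥400 cells, analysed as signal increase over DMSO.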
# [13] = target: Androgen Receptor/SRC-1 Co-activator, AR (gene 367) (UniProt P10275); test: OT_AR_ARSRC1_0480: Odyssey Thera (OT) 8-hour HEK293T Protein-Complementation Assay for Androgen Receptor/SRC-1 Co-activator (AID 2283354);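 note: hits raise the complementation signal above DMSO so AC50 marks enhancers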
# In short: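 Reconstituted split-Venus YFP signal from AR–SRC-1 interaction, read by imaging 8 h post-dose in stable HEK293T lines. The 488 nm nucleus-to-cytoplasm ratio (≥400 cells/image) was fitted upward against DMSO.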
# [14] = target: human Peroxisome Proliferator-activated Receptor alpha (PPARa), PPARA (gene 5465) (UniProt Q07869); test: NVS_NR_hPPARa: NovaScreen (NVS) Nuclear Receptor Binding Assay for human Peroxisome Proliferator-activated Receptor alpha (PPARa) (AID 2283359);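 note: activity means loss of TR-FRET signal versus DMSO baseline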
# In short: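 Loss of TR-FRET binding signal relative to DMSO was measured 1 h after chemical addition to extracted receptor protein. Chemicals were first tested in duplicate at 25 uM, and actives were followed up in concentration series.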
# T1 sequence (P03372 whole entry, looked up, the tested form may be a part): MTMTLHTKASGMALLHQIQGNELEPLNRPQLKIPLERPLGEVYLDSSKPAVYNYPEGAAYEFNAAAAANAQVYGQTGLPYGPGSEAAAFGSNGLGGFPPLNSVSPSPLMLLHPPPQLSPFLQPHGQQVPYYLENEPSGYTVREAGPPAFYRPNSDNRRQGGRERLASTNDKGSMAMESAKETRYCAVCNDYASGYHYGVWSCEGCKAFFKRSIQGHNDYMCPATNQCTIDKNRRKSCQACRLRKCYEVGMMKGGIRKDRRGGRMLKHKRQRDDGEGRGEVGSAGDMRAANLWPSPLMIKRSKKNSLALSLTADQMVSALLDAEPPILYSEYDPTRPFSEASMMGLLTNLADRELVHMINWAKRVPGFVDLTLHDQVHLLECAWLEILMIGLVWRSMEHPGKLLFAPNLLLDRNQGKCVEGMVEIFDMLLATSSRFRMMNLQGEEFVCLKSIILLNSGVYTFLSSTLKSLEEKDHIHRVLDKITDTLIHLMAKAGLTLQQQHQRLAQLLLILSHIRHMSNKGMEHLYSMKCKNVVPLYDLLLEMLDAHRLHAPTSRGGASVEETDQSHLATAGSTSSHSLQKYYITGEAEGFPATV
# T1 sequence (Q92731 whole entry, looked up, the tested form may be a part): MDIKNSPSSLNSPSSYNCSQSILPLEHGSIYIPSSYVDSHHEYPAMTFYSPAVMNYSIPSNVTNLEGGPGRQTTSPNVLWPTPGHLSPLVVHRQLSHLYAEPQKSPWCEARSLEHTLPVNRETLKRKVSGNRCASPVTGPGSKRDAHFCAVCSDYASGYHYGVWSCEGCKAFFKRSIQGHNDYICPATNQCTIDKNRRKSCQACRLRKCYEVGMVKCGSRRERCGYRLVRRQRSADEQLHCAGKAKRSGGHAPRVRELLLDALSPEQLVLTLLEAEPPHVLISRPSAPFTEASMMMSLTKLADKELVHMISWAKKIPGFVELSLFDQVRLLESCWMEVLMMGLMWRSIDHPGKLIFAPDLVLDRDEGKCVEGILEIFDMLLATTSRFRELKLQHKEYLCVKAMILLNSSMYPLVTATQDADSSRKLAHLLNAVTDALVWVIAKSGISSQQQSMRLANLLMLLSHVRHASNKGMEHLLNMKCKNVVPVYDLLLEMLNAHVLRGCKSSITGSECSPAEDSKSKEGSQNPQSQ
# Chain of Estrogen receptor (Homo sapiens) (P03372 whole entry, looked up, the tested form may be a part): as the sequence (P03372 whole entry, looked up, the tested form may be a part) above
# Chain of Estrogen receptor beta (Homo sapiens) (Q92731 whole entry, looked up, the tested form may be a part): as the sequence (Q92731 whole entry, looked up, the tested form may be a part) above
# Chain of Androgen Receptor/SRC-1 Co-activator, AR (gene 367) (P10275 whole entry, looked up, the tested form may be a part): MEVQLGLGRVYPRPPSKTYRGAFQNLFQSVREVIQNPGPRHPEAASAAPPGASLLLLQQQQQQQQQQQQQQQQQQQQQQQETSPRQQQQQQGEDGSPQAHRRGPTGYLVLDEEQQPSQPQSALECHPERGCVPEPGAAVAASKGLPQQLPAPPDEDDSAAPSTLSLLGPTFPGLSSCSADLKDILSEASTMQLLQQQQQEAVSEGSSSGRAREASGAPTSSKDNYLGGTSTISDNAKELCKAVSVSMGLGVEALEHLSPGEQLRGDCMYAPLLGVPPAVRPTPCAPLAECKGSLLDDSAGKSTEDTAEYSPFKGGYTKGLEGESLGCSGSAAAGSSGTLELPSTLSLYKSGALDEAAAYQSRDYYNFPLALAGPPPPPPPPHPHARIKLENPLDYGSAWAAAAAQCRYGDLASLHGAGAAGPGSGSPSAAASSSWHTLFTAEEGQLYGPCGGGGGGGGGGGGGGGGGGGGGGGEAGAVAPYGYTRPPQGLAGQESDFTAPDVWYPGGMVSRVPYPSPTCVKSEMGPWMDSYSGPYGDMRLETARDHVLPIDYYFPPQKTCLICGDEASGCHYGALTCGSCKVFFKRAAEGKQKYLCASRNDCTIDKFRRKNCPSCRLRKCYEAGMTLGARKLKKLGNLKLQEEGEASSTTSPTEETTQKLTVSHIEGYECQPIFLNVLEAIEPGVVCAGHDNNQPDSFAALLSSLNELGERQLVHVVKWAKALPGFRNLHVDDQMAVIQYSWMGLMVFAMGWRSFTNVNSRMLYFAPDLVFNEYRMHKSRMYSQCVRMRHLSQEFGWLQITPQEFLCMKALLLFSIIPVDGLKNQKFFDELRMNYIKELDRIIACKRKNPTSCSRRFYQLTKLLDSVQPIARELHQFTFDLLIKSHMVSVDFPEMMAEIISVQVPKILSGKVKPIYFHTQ
# Chain of PGR (gene 5241) (P06401 whole entry, looked up): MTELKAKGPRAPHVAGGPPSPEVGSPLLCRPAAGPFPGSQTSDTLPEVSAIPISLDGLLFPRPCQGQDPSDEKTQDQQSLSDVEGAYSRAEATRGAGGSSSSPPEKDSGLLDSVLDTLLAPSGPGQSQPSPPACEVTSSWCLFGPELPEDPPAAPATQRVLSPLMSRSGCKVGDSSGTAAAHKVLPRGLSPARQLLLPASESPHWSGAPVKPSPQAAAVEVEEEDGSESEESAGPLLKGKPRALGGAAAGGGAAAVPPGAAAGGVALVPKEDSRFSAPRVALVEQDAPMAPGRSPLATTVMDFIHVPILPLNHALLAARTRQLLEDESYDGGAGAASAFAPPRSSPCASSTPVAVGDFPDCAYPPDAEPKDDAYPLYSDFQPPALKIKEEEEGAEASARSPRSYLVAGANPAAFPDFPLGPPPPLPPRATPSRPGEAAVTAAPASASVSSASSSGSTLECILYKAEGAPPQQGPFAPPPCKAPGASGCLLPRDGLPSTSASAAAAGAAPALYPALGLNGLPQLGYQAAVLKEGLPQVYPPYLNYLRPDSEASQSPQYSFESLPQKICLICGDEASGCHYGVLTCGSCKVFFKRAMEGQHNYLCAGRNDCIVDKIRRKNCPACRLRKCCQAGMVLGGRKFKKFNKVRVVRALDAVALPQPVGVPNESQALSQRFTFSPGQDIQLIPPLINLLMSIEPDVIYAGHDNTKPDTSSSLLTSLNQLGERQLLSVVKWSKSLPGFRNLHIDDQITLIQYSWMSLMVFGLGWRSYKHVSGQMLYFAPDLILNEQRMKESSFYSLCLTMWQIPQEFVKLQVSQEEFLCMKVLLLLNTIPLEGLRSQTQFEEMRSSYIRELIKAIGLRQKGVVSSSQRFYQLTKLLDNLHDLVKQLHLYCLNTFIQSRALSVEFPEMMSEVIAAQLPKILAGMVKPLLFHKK
# Chain of chimpanzee Androgen Receptor (AR), AR (gene 747460) (O97775 whole entry, looked up): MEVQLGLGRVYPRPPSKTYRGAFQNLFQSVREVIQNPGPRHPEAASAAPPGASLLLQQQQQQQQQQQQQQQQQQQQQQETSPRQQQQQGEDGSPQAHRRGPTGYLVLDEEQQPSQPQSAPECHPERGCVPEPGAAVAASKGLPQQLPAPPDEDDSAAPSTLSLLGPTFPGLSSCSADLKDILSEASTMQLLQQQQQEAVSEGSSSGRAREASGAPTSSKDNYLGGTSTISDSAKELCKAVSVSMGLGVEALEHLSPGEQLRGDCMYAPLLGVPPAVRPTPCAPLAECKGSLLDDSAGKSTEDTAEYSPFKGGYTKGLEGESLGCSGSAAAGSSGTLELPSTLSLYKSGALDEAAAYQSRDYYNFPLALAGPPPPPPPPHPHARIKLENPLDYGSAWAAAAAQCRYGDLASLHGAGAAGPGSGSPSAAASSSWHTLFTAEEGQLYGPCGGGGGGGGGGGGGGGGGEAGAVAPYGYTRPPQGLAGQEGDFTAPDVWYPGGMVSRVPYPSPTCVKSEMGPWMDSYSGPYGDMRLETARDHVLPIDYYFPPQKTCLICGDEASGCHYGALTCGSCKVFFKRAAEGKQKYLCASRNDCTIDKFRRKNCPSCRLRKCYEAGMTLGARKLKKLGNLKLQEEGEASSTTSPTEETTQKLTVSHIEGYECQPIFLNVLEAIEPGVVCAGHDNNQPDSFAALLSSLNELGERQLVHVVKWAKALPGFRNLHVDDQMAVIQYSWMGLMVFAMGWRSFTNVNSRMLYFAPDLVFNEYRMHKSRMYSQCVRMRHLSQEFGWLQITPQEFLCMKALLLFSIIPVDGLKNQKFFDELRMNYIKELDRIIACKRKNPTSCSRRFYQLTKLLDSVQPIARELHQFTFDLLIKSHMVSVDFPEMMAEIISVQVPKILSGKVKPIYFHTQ
smiles,measurement,setting,value
c1ccc(C(O[C@@H]2CCCN(CCc3ccc4c(c3)OCO4)C2)c2ccccc2)cc1,outcome,[1],inactive
same,AC50,[2],0.337 µM (active)
same,outcome,[3],inactive
same,outcome,[4],inactive
same,outcome,[5],inactive
same,AC50,[6],68.3 µM (active)
same,outcome,[7],inactive
same,AC50,[8],31.5 µM (active)
same,AC50,[9],62.5 µM (active)
same,outcome,[10],inactive
same,outcome,[11],inactive
CCn1nc(C)c2c1C(=O)NCC(c1ccc(O)cc1)=N2,outcome,[2],inactive
same,outcome,[6],inactive
same,outcome,[7],inactive
same,outcome,[8],inactive
same,outcome,[9],inactive
same,outcome,[10],inactive
Nc1ccn([C@@H]2O[C@H](CO)[C@@H](O)[C@@H]2O)c(=O)n1,AC50,[5],22.5 µM (active)
same,outcome,[6],inactive
same,outcome,[7],inactive
CCCC(CCC)C(=O)O,outcome,[5],inactive
same,outcome,[6],inactive
same,outcome,[7],inactive
CCCc1ccccc1,outcome,[6],inactive
same,outcome,[7],inactive
same,outcome,[8],inactive
same,outcome,[10],inactive
same,outcome,[11],inactive
COCc1nnc(-c2ccc[n+]([O-])c2)n1-c1c(Cl)c(Cl)cc2[nH]c(=O)c(=O)[nH]c12,outcome,[6],inactive
same,outcome,[7],inactive
same,outcome,[8],inactive
same,outcome,[12],inactive
same,outcome,[13],inactive
same,outcome,[9],inactive
same,outcome,[10],inactive
OC(Cn1cncn1)(Cn1cncn1)c1ccc(F)cc1F,outcome,[6],inactive
same,outcome,[7],inactive
same,outcome,[9],inactive
CC(C)CC(C)O (configuration not stated),outcome,[6],inactive
same,outcome,[7],inactive
same,outcome,[8],inactive
same,outcome,[9],inactive
same,outcome,[10],inactive
CC[C@H](C)C(=O)O[C@H]1C[C@H](O)C=C2C=C[C@H](C)[C@H](CC[C@@H](O)C[C@@H](O)CC(=O)O)[C@H]21,outcome,[6],inactive
same,outcome,[7],inactive
same,outcome,[8],inactive
same,outcome,[9],inactive
same,outcome,[10],inactive
O=S(=O)(O)c1ccc(N=Nc2c(O)ccc3cc(S(=O)(=O)O)ccc23)cc1,outcome,[6],inactive
same,outcome,[7],inactive
same,outcome,[11],inactive
C=CN1CCCC1=O,outcome,[6],inactive
same,outcome,[7],inactive
CCCOc1ccc(S(=O)(=O)N2CCN(CC)CC2)cc1-c1nc2c(CC)n(Cc3ccccn3)nc2c(=O)[nH]1,outcome,[6],inactive
same,outcome,[7],inactive
same,outcome,[8],inactive
same,outcome,[9],inactive
same,outcome,[10],inactive
same,outcome,[11],inactive
CC(C)CCCCCCOC(=O)C1CCCCC1C(=O)OCCCCCCC(C)C (configuration not stated),outcome,[6],inactive
same,outcome,[7],inactive
same,outcome,[8],inactive
same,outcome,[9],inactive
O=S1(=O)CCCO1,outcome,[6],inactive
same,outcome,[7],inactive
same,outcome,[8],inactive
same,outcome,[9],inactive
same,outcome,[10],inactive
NC(=O)N(O)[C@@H]1COc2cc(OCc3ccccc3)ccc21,outcome,[6],inactive
same,outcome,[7],inactive
same,outcome,[8],inactive
same,outcome,[9],inactive
same,outcome,[10],inactive
CCCCOC(=O)c1ccccc1,outcome,[6],inactive
same,outcome,[7],inactive
same,outcome,[12],inactive
same,outcome,[13],inactive
O=C1CN(N=Cc2ccc([N+](=O)[O-])o2)C(=O)N1,outcome,[6],inactive
same,outcome,[7],inactive
same,outcome,[10],inactive
CC(C)c1nnc2ccc(-c3ocnc3-c3cc(F)ccc3F)cn12,outcome,[6],inactive
same,outcome,[7],inactive
same,outcome,[8],inactive
same,outcome,[9],inactive
same,outcome,[10],inactive
CCCCCCOC(=O)CC(CC(=O)OCCCCCC)(OC(=O)CCC)C(=O)OCCCCCC,outcome,[6],inactive
same,outcome,[7],inactive
same,outcome,[8],inactive
same,outcome,[12],inactive
same,outcome,[13],inactive
same,outcome,[9],inactive
same,outcome,[10],inactive
CCCCN1C(=O)[C@@H]([C@H](O)C2CCCCC2)NC(=O)C12CCN(Cc1ccc(Oc3ccc(C(=O)O)cc3)cc1)CC2,outcome,[6],inactive
same,outcome,[7],inactive
same,outcome,[8],inactive
same,outcome,[9],inactive
same,outcome,[14],inactive

# Reference: PubChem BioAssay (EPA / NIEHS)
